Test results as given in PubChem BioAssay (NCATS).
Records with an inconclusive call do not appear. Active and inactive are the calls of the source. Calls come from the whole dose curve; as a rule, active = well fitted curve in the direction sought with a large enough effect; inconclusive = small, poorly fitted or top-dose-only effect, or another doubt; inactive = no such curve, though single readings can be large; an effect the other way counts as inactive or inconclusive.

How the values were obtained:
[1] = qHTS assay for measurement of the activity of small molecule inhibitors on Zika virus induced Caspase-3 activity in human iPSC derived neural progenitor cells (hNPCs) (AID 1224857); note: nearly all actives have a fitted effect of over 65% in size
Method in brief: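 Cells were plated at 350 per well and grown 16 to 20 hours. Compound pretreatment lasted one hour, after which ZIKV (2 FFU/cell) was added for 6 hours. Percent inhibition was normalized between uninfected and infected controls.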

[2] = qHTS assay for measurement of the activity of small molecule inhibitors on Zika virus induced Caspase-3 activity in human astrocytoma cells (AID 1224859)
Method in brief: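 Percent inhibition of virus-induced caspase-3/7 signal is calculated against uninfected and ZIKV-infected control cells. Cells are SNB-19, infected at 2 FFU/cell for 6 h after 1 h compound exposure.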

[3] = P-glycoprotein substrates identified in KB-8-5-11 adenocarcinoma cell line, qHTS therapeutic library screen (AID 1346987); note: nearly all actives have a fitted effect of over 65% in size
Method in brief: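 KB-8-5-11, a colchicine-selected P-gp-overexpressing KB-3-1 subline, was grown without colchicine for the assay. Cells were seeded at 500 cells/well, dosed in concentration-response and incubated 72 h at 37 degree C, 5% CO2. Viability was read by CellTiter-Glo luminescence.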

[4] = NS1 protein of Zika virus - qHTS assay to identify small molecule inhibitors in human HEK 293 cells (AID 1347053); note: series mostly up to about 46 µM; nearly all actives have a fitted effect of over 55% in size
Method in brief: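 HEK 293; 20 h pre-culture, 37 C/5% CO2; cpd 1 h pre-infection; ZIKV MR766, MOI = 0.5, 24 h, 37 C; TR-FRET NS1 readout (two anti-NS1 Abs); norm. to no-virus vs infected.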

[5] = qHTS of pediatric cancer cell lines to identify multiple opportunities for drug repurposing: Primary screen for TC32 cells (AID 1347089); note: nearly all actives have a fitted effect of over 60% in size
Method in brief: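 Luminescent ATP read-out (CellTiter-Glo) of metabolically active TC32 cells after 48 h exposure. Concentration-response curves came from 11-point (MIPE, 0.78 nM–46 µM) or 8-point (NPC, 0.59 nM–46 µM) primary titrations; follow-up used 11 points.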

[6] = qHTS of pediatric cancer cell lines to identify multiple opportunities for drug repurposing: Primary screen for DAOY cells (AID 1347090); note: series mostly up to about 46 µM; nearly all actives have a fitted effect of over 55% in size
Method in brief: (§1)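 Viability measured as metabolically active cells via CellTiter-Glo luminescence following 48 hours of compound exposure, 11-point dilutions in confirmatory testing. 500-1,000 cells/well plated 5 hours before dosing; controls were DMSO and 2.3 µM bortezomib.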

[7] = qHTS of pediatric cancer cell lines to identify multiple opportunities for drug repurposing: Primary screen for SJ-GBM2 cells (AID 1347091)
Method in brief: as §1

[8] = qHTS of pediatric cancer cell lines to identify multiple opportunities for drug repurposing: Primary screen for A673 cells (AID 1347092); note: nearly all actives have a fitted effect of over 45% in size
Method in brief: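 Cell viability of A673 measured by CellTiter-Glo ATP luminescence after 48 hours compound exposure. Dilution series spanned 0.78 nM to 46 µM (MIPE, 11-point) or 0.59 nM to 46 µM (NPC, 8-point); bortezomib 2.3 uM positive control.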

[9] = qHTS of pediatric cancer cell lines to identify multiple opportunities for drug repurposing: Primary screen for SK-N-MC cells (AID 1347093); note: series mostly up to about 46 µM
Method in brief: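 Metabolically active cells were quantified by ATP-dependent luminescence (CellTiter-Glo, 15 min at room temperature) following 48 h treatment. Cells had been plated at 500-1,000 per well and settled for 5 h beforehand.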

[10] = qHTS of pediatric cancer cell lines to identify multiple opportunities for drug repurposing: Primary screen for BT-37 cells (AID 1347094); note: series mostly up to about 57 µM
Method in brief: (§2)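 Viability was measured as metabolically active cells after 48 hours of treatment, read by CellTiter-Glo luminescence. Compounds were tested at multiple final concentrations, giving concentration-response curves.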

[11] = qHTS of pediatric cancer cell lines to identify multiple opportunities for drug repurposing: Primary screen for NB-EBc1 cells (AID 1347095)
Method in brief: as §2

[12] = qHTS of pediatric cancer cell lines to identify multiple opportunities for drug repurposing: Primary screen for U-2 OS cells (AID 1347096); note: nearly all actives have a fitted effect of over 50% in size
Method in brief: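 Viability after 48 h compound treatment at 37C, 500-1,000 cells/well, read as ATP luminescence with CellTiter-Glo. Primary screens used 11-point (MIPE, 0.78 nM-46 µM) or 8-point (NPC, 0.59 nM-46 µM) final concentrations; follow-up screens used 11-point dilutions.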

[13] = qHTS of pediatric cancer cell lines to identify multiple opportunities for drug repurposing: Primary screen for Saos-2 cells (AID 1347097); note: nearly all actives have a fitted effect of over 40% in size
Method in brief: as §2

Measured: Potency

O=C(O)CNC(=O)CNC(=O)CNC(=O)CSC(=O)c1ccccc1
inactive: all assays above

Cc1ccccc1N1CCN(CCc2nnc3n2CCCC3)CC1
inactive: all assays above

O=C(O)[C@H](O)[C@@H](O)[C@H](O[C@@H]1O[C@H](CO)[C@H](O)[C@H](O)[C@H]1O)[C@H](O)CO
not listed: [11]
inactive: all other assays above

COc1ccccc1OCC1CNC(=O)O1 (stereo not given)
inactive: all assays above

O=C(CCCCC(=O)Nc1c(I)cc(I)c(C(=O)O)c1I)Nc1c(I)cc(I)c(C(=O)O)c1I
not listed: [11]
inactive: all other assays above

OC[C@]1(O)OC[C@@H](O)[C@H](O)[C@@H]1O
inactive: all assays above

CC(C)(C)C(O)/C=C/c1ccc2c(c1)OCO2 (stereo not given)
inactive: all assays above

COc1cc(C=O)ccc1O
inactive: all assays above

CCc1cc(S(=O)(=O)O)c2cc(C(C)C)cccc1-2
inactive: all assays above
